# Experimental data reported in PubChem BioAssay (Tox21).
# Several values for one entry are separate records, joined by “and”; a condition that tells them apart may be missing. Equal values may be shown once. Records with an inconclusive call do not appear. Activity calls are given as the source filed them. Calls come from the whole dose curve; as a rule, active = well fitted cell-killing curve with a large enough effect in the repeat runs; inconclusive = weak or mixed curves, or effect the other way; inactive = flat fitted curve, though single readings scatter.
# Test: qHTS RealTime-Glo MT Cell Viability Assay in HEK293 cells - 40 hour (AID 1224874); note: nearly all actives have a fitted effect of over 50% in size
# Conditions: RealTime-Glo luminescence; max response: active compounds read low
# Source text: U.S. Tox21 Program National Center for Advancing Translational Sciences [NCATS] NIH Chemical Genomics Center [NCGC] U.S. Environmental Protection Agency [EPA] National Institutes of Environmental Health Sciences [NIEHS] National Toxicology Program [NTP] U.S. Food and Drug Administration [FDA] Tox21 Assay Overview: Measure of cell viability is critical in the cell-base assay. Analysis of cell viability is necessary for the characterization of cell responses to cytotoxic drugs and environmental stress. A RealTime-Glo MT Cell Viability Assay to monitor cell viability in real time of continues cell culture during 40 hours of compound treatment was used to screen Tox21 10K library compounds in Hek293 cells. The RealTime-Glo MT Cell Viability Assay is a nonlytic, homogeneous, bioluminescent method to measure cell viability in real time using a simple, plate-based method. The assay involves adding NanoLuc luciferase and a cell-permeant prosubstrate to cells in culture. Viable cells reduce the proprietary prosubstrate to generate a substrate for NanoLuc luciferase. This substrate diffuses from cells into the surrounding culture medium, where it is rapidly used by the NanoLuc Enzyme to produce a luminescent signal. The signal correlates with the number of viable cells, making the assay well suited for cytotoxicity studies.
# Tox21 Assay Protocol Summary: The mixture of Hek293 cell suspension and reagents were dispensed at 600cells/6 ul/well in 1536-well tissue culture treated black solid bottom plates using a Multidrop dispenser. After the assay plates were incubated at a 37 C/5% CO2 incubator for 5 hours, 23 nL of compounds dissolved in DMSO, positive and negative controls was transferred to the assay plate by a pintool work station. The plates were incubated at 37 C for 40 hours. The luminescence intensity were measured at 0h, 8h, 16h, 24h, 32h and 40h time points using ViewLux plate reader during compound treatment.
# % is set by controls: 0 for no effect and ±100 for the full control effect; potency is the fitted concentration of half-maximal effect.
SMILES,max response,Potency
C=CC(C)(CCC=C(C)C)OC=O (stereo not given),5.29% (inactive),–
Oc1ccccc1O,–,35.1 µM (active) and 24.5 µM (active)
CCCCCc1ccc(Cl)cc1,–,15.5 µM (active)
Cc1cccc(C)c1NC(=O)c1ccc(N)cc1,-2.12% (inactive),–
CCCCCCOC(=O)C(C)CC (stereo not given),-1.46% (inactive),–
O=C(/C=C/c1ccc(O)c(O)c1)O[C@@H](C(=O)O)[C@@H](OC(=O)/C=C/c1ccc(O)c(O)c1)C(=O)O,1.33% (inactive),–
CC/C=C\CCCCCO,9.87% (inactive),–
S=c1nccc[nH]1,13.6% (inactive),–
O=C(O)[C@H](O)[C@@H](O)[C@H](O[C@@H]1O[C@H](CO)[C@H](O)[C@H](O)[C@H]1O)[C@H](O)CO,11.3% (inactive),–
CCCC(=O)OCCc1ccccc1,5.68% (inactive),–
C#Cc1ccc(-c2ccccc2F)cc1,5.33% (inactive),–
Cc1cc(C(C)(C)C)c(O)c(C)c1Cn1c(=O)n(Cc2c(C)cc(C(C)(C)C)c(O)c2C)c(=O)n(Cc2c(C)cc(C(C)(C)C)c(O)c2C)c1=O,–,21.9 µM (active)
O=C1c2ccccc2C(=O)N1SC1CCCCC1,–,21.9 µM (active) and 38.9 µM (active)
Cc1cc(-c2ccc(N=Nc3cc(S(=O)(=O)O)c4ccccc4c3N)c(C)c2)ccc1N=Nc1cc(S(=O)(=O)O)c2ccccc2c1N,–,2.2 µM (active)
CCCNCCC,-5.51% (inactive),–
CN(C)c1ccc(C(=C2C=CC(=[N+](C)C)C=C2)c2ccc(N(C)C)cc2)cc1,–,1.73 µM (active) and 4.9 µM (active) and 1.69 µM (active)
O=c1c(O)c(-c2ccc(O)cc2O)oc2cc(O)cc(O)c12,7.77% (inactive),–
CC1(C)[C@@H](O)CC[C@]2(C)[C@H]3C(=O)C=C4[C@@H]5C[C@@](C)(C(=O)O)CC[C@]5(C)CC[C@@]4(C)[C@]3(C)CC[C@@H]12,13.7% (inactive),–
COc1ccc2cc1Oc1ccc(cc1)C[C@H]1c3c(cc4c(c3Oc3cc5c(cc3OC)CCN(C)[C@@H]5C2)OCO4)CCN1C,–,6.74 µM (active)
O=C(/C=C/c1ccccc1)OC/C=C/c1ccccc1,-1.97% (inactive),–

SMILES,max response,Potency
CCCCOC(=O)CC,2.07% (inactive),–
C=C(CC)C(=O)c1ccc(OCC(=O)O)c(Cl)c1Cl,-6.17% (inactive) and 15.5% (inactive),–
OCCN1CCN(CCCN2c3ccccc3Sc3ccc(C(F)(F)F)cc32)CC1,–,23.9 µM (active)
CN1CCN(Cc2cc(-c3ccc4[nH]c(=O)oc4c3)co2)[C@@H](c2ccc(F)cc2)C1,–,26.5 µM (active)
CCC(C)(CCC(C)C)C(=O)[O][Sn]([CH3])([CH3])[O]C(=O)C(C)(CC)CCC(C)C (stereo not given),0.738% (inactive),–
O=C(O)c1cc(N=Nc2ccc([N+](=O)[O-])cc2)ccc1O,-17% (inactive),–
O=C(O)Cc1ccccc1Nc1c(Cl)cccc1Cl,15.1% (inactive) and 6.54% (inactive),–
Nc1nc(-c2ccccc2)cs1,-6.02% (inactive),–
O=C(Oc1ccccc1)Oc1ccccc1,-21% (inactive),–
O=C(Nc1ccc2c(O)c(N=Nc3ccc(N=Nc4ccc(S(=O)(=O)O)cc4)cc3)c(S(=O)(=O)O)cc2c1)c1ccccc1,-19.7% (inactive),–
COc1ccc(-c2coc3cc(O)ccc3c2=O)cc1,-10.2% (inactive),–
CCN(CC)c1ccc2c(-c3ccc(S(=O)(=O)O)cc3S(=O)(=O)[O-])c3ccc(=[N+](CC)CC)cc-3oc2c1,-15.9% (inactive),–
NC(=S)NC(N)=S,-1.4% (inactive),–
Cc1nc(-c2ccc(Cl)cc2)oc1COC(C)(C)C(=O)O,0.172% (inactive),–
C1CCC(SSC2CCCCC2)CC1,-7.62% (inactive),–
CC1(C)CCC[C@]2(C)[C@H]3CC(=O)O[C@]3(C)CC[C@@H]12,-15.3% (inactive),–
C#CC1(O)CC[C@H]2[C@@H]3CCC4=CCCC[C@@H]4[C@H]3CC[C@@]21C (stereo not given in full),–,19.5 µM (active) and 19 µM (active)
C#C[C@]1(O)CC[C@H]2[C@@H]3[C@H](C)CC4=C(CCC(=O)C4)[C@H]3CC[C@@]21C,-25.5% (inactive),–
O=S(=O)(O)c1ccccc1/C=C/c1ccc(-c2ccc(/C=C/c3ccccc3S(=O)(=O)O)cc2)cc1,3.02% (inactive),–
O=C(O)CN(CCN(CC(=O)O)CC(=O)O)CC(=O)O,7.27% (inactive),–
